Data as given in PubChem BioAssay (EPA / NIEHS).
Values joined by “and” are separate entries in the source; they are usually repeats but may differ in a detail not shown here. Equal entries are not always repeated. Results filed as inconclusive are left out. Active and inactive are the calls of the source. How the source made its calls: active means hit-call score of the fitted dose curve at least 0.9, where 1 is the maximum; inconclusive means response in the unintended direction; inactive means score below 0.9.

System: DIO3 (gene 1735)
Test: CCTE_GLTED_hDIO3: CCTE's human Deiodinase 3 (DIO3) Inhibition Assay, Great Lakes Toxicology and Ecology Division (GLTED) Lab (AID 2284055);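 further: potency is for inhibition seen as loss of released iodide signal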
Procedure, shortened: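 Cell-free assay with human DIO3 enzyme produced by adenovirus expression; enzyme incubated with test chemical for 3 hours. Liberated iodide then measured by Sandell-Kolthoff absorbance; loss of signal versus DMSO baseline indicates inhibition, run in triplicate.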

| SMILES | AC50 |
| --- | --- |
| O=C(O)C(F)(F)C(F)(F)C(F)(F)C(F)(F)C(F)(F)C(F)(F)C(F)(F)C(F)(F)C(F)(F)F | 89.4 µM (active) and 74.2 µM (active) |
| Oc1ccc(C(c2ccc(O)cc2)(C(F)(F)F)C(F)(F)F)cc1 | 136 µM (active) |
| CCCCCCCCCc1ccc(O)cc1 | 17.4 µM (active) |
| CCCCCCCCCC[N+](C)(C)CCCCCCCCCC | 3.56 µM (active) |
| Clc1ccc(C(Cl)(Cl)Cl)cc1 | 73.1 µM (active) |
| CC#Cc1cc(C)nc(Nc2ccccc2)n1 | 3.73 µM (active) |

System: not listed separately
Test: CCTE_Shafer_MEA_dev_LDH: CCTE's Lactate Dehydrogenase Assay for Cytotoxicity in the Neural Network Formation Assay, Shafer Lab (AID 2284068);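 further: exposure for twelve days from plating with re-dosing on DIV 5 and 9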
Procedure, shortened: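 Cytotoxicity companion to network-formation recordings: rat cortical neurons received compound over 12 days of development, re-dosed at DIV 5 and 9 feeds. Viability was inferred from LDH enzyme activity relative to DMSO.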

| SMILES | outcome | AC50 |
| --- | --- | --- |
| c1cc2ccc3cccc4ccc(c1)c2c34 | inactive | – |
| O=C(O)C(F)(F)C(F)(F)C(F)(F)C(F)(F)C(F)(F)F | inactive | – |
| Oc1ccc(C(c2ccc(O)cc2)(C(F)(F)F)C(F)(F)F)cc1 | – | 10 µM (active) and 13.1 µM (active) |
| O=C(O)C(F)(F)C(F)(F)C(F)(F)C(F)(F)C(F)(F)C(F)(F)C(F)(F)C(F)(F)F | inactive | – |
| C=CC(N)=O | inactive | – |
| O=S(=O)(O)C(F)(F)C(F)(F)C(F)(F)C(F)(F)C(F)(F)C(F)(F)F | inactive | – |
| CO/C=C(/C(=O)OC)c1ccccc1COc1cccc(C(F)(F)F)n1 | – | 122 nM (active) and 665 nM (active) |
| NS(=O)(=O)C(F)(F)C(F)(F)C(F)(F)C(F)(F)C(F)(F)C(F)(F)C(F)(F)C(F)(F)F | – | 27.6 µM (active) and 23.6 µM (active) |
| ClC1=C(Cl)[C@]2(Cl)[C@@H]3[C@@H](Cl)[C@H]4O[C@H]4[C@@H]3C1(Cl)C2(Cl)Cl | – | 22.5 µM (active) |
| ClC1=C(Cl)[C@]2(Cl)[C@@H]3[C@H]4C[C@H]([C@@H]5O[C@H]45)[C@@H]3[C@@]1(Cl)C2(Cl)Cl | inactive | – |
| Clc1ccc(C(c2ccccc2Cl)C(Cl)(Cl)Cl)cc1 (configuration not stated) | – | 2.38 µM (active) |
| COc1ccc(O)c(C(C)(C)C)c1 | inactive | – |
| ClC1=C(Cl)[C@]2(Cl)[C@@H]3[C@@H]4C[C@@H]([C@H]5O[C@@H]45)[C@@H]3[C@@]1(Cl)C2(Cl)Cl | – | 11.3 µM (active) |
| O=S(=O)(O)C(F)(F)C(F)(F)C(F)(F)C(F)(F)F | inactive | – |
| ClC(Cl)=C(c1ccc(Cl)cc1)c1ccc(Cl)cc1 | – | 5.14 µM (active) |
| CCOP(=S)(OCC)SCSC(C)(C)C | – | 15.1 µM (active) and 29.5 µM (active) |
